The list is not random: actives were taken first. Their share in the collection is about 0.28%.
hcGAS lum – inhibitors of human cGAS. inhibition, % at 12.5 µM. recombinant h-cGAS, ATP depletion, Kinase-Glo luminescence. AID 1259398. Q8N884. 0.081% of 290,000 active
Target sequence (Q8N884 whole entry, looked up): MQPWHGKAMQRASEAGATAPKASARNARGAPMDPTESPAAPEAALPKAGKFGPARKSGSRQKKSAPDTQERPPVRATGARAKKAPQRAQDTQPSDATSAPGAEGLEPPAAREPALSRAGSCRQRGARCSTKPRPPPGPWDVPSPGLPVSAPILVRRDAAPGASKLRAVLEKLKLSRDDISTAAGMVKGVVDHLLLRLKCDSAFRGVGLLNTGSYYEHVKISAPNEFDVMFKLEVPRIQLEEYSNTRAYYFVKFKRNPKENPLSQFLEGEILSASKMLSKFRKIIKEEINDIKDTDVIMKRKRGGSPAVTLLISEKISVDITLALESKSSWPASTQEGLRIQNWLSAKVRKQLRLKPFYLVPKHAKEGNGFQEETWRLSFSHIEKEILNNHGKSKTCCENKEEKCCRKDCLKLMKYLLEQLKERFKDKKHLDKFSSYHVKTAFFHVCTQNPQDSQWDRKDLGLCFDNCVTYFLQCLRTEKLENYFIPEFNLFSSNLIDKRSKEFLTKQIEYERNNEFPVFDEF
NPYLR7 ag – mosquito NPYLR7 agonism; HEK293T NPYLR7/Galpha15, GCaMP6s calcium fluorescence; activation, % at 10 µM; 0.15% of 270,000 active; in the data active = activation above about 40%
mcGAS inh – inhibitors of mouse cGAS; 0.15% of 160,000 active; Q8C6L5; recombinant cGAS, Kinase-Glo ATP depletion luminescence; AID 1259399; inhibition, % at 12.5 µM
A number is an active result. Cut-off read from the data, not from the text of the source, unless noted: active = inhibition above about 40%; inactive = the rest.

What do the screens show for `N#CC(C#N)=C1C=C2C=C(N3CCCCCC3)CCC2CC1` (stereo unspecified)?
hcGAS lum: inactive; NPYLR7 ag: 673; mcGAS inh: inactive

Results for COc1ccccc1N=c1oc2cc(O)ccc2cc1-c1nc2ccccc2[nH]1 ?
hcGAS lum: inactive; NPYLR7 ag: 81.5; mcGAS inh: inactive

Results for Nc1c2c(nc3ccccc13)CCCC2 ?
hcGAS lum: inactive; NPYLR7 ag: inactive; mcGAS inh: inactive

Results for COc1ccc(CN2COc3ccc4c(c3C2)O/C(=C\c2ccncc2)C4=O)cc1OC ?
hcGAS lum: inactive; NPYLR7 ag: inactive; mcGAS inh: inactive

How did CCCCN(CC(=O)N(CCc1c[nH]c2ccccc12)Cc1ccccc1)C(=O)Nc1ccccc1C(F)(F)F do in these assays?
hcGAS lum: inactive; NPYLR7 ag: inactive; mcGAS inh: inactive

Results for CC(C)c1nc(CCNC(=O)N2CCCCC2C)cs1 (stereo unspecified) ?
hcGAS lum: inactive; NPYLR7 ag: inactive

Results for O=C1C[C@H]2CC[C@@H](CN1)N2Cc1ccc(-c2ccccc2Cl)o1 ?
hcGAS lum: inactive; NPYLR7 ag: inactive

How did CC(C)S(=O)(=O)Oc1ccc(CN(Cc2ccco2)C(=O)c2cccc(F)c2)cc1 do in these assays?
hcGAS lum: 45; NPYLR7 ag: inactive; mcGAS inh: inactive

What do the screens show for `CN(C)C(N)=NCCC[C@H](N)C(=O)O`?
hcGAS lum: inactive; NPYLR7 ag: inactive; mcGAS inh: inactive

What do the screens show for `COc1cc(C(=O)O)c(N)cc1OC(F)F`?
hcGAS lum: inactive; NPYLR7 ag: inactive

How did COC(=O)C1CCN(C(c2ccc(F)cc2)C2Sc3nc(-c4ccco4)nn3C2=O)CC1 (stereo unspecified) do in these assays?
hcGAS lum: inactive; NPYLR7 ag: inactive; mcGAS inh: inactive

Results for COc1ccc(NC(=O)N2CCc3nc(Cc4cccc(F)c4)[nH]c(=O)c3C2)cc1 ?
hcGAS lum: inactive; NPYLR7 ag: inactive; mcGAS inh: inactive

What do the screens show for `CN(Cc1ccccc1)c1nc(CCN)nc2ccccc12`?
hcGAS lum: 47; NPYLR7 ag: inactive; mcGAS inh: inactive

Results for COc1ccccc1-c1n[nH]c(=S)n1C1CCCCC1 ?
hcGAS lum: inactive; NPYLR7 ag: inactive

What do the screens show for `N#Cc1c(SCc2ccccc2C(F)(F)F)sc2c(O)cc(=O)[nH]c12`?
hcGAS lum: inactive; NPYLR7 ag: inactive; mcGAS inh: 63

What do the screens show for `O=C(CN1CCC2(CC1)OCCO2)N1N=C(c2ccc(F)cc2)CC1c1ccccc1Cl` (stereo unspecified)?
hcGAS lum: inactive; NPYLR7 ag: inactive; mcGAS inh: inactive

Results for O=C(Nc1ncccc1O)c1nc(-c2ccccc2)n2c1CCCCC2 ?
hcGAS lum: 66; NPYLR7 ag: inactive; mcGAS inh: inactive

Results for COc1ccc(CCN2COc3ccc4c(c3C2)O/C(=C\c2cccnc2)C4=O)cc1 ?
hcGAS lum: inactive; NPYLR7 ag: 46.0; mcGAS inh: inactive

What do the screens show for `CCCCN1CCC(CCC(=O)c2cc(Cl)c(N)cc2OC)CC1`?
hcGAS lum: inactive; NPYLR7 ag: inactive

How did C=CCn1c(O)c(C=Nc2ccccc2)sc1=S do in these assays?
hcGAS lum: inactive; NPYLR7 ag: inactive; mcGAS inh: inactive

Results for Cc1ccc(C)n1-c1sccc1C(=O)O ?
hcGAS lum: 43.6; NPYLR7 ag: inactive; mcGAS inh: 86.2

Results for CS(=O)(=O)N=C1C=C(S(=O)(=O)c2ccccc2)C(=O)c2ccccc21 ?
hcGAS lum: 55.2; NPYLR7 ag: inactive

What do the screens show for `Cc1nc2ncccc2cc1C(=O)N1CCC2(CCNC(=O)CC2)CC1`?
hcGAS lum: inactive; NPYLR7 ag: 55

Results for Cc1nn(Cc2ccccc2)c2sc(C(=O)NCC(CC(C)C)N3CCOCC3)cc12 (stereo unspecified) ?
hcGAS lum: inactive; NPYLR7 ag: inactive

How did O=C(COCc1ccccc1)N1CCN(c2nccc(-c3cccc(C(F)(F)F)c3)n2)CC1 do in these assays?
hcGAS lum: inactive; NPYLR7 ag: inactive; mcGAS inh: inactive

What do the screens show for `COc1ccccc1C=C1SC(=S)N(Cc2ccco2)C1=O`?
hcGAS lum: inactive; NPYLR7 ag: inactive

Results for O=C1OCCN1CCOc1cccc(F)c1F ?
hcGAS lum: inactive; NPYLR7 ag: inactive; mcGAS inh: inactive

What do the screens show for `O=C(NCCCc1ccccn1)C1CCCN(C2CCN(C(=O)C3CC3)CC2)C1` (stereo unspecified)?
hcGAS lum: inactive; NPYLR7 ag: inactive; mcGAS inh: inactive

How did N#CC(=Cc1ccc(C=C(C#N)c2nnc3n2CCCCC3)cc1)c1nnc2n1CCCCC2 do in these assays?
hcGAS lum: inactive; NPYLR7 ag: inactive

How did CCOC(=O)Nc1cc(C)nn1-c1nc(-c2cccc(OC)c2)cs1 do in these assays?
hcGAS lum: inactive; NPYLR7 ag: inactive; mcGAS inh: inactive

Source: PubChem (Fisher Drug Discovery Resource Center)
